From PubChem
Most compounds without a hit are left out; they make up all but 3.2% or so of the library.
FBPA coupling cs: coupling enzyme interference in Giardia aldolase counter-screen; coupling enzyme system counterscreen, AmpLite Red fluorescence; activity change, negative = inhibition, % at 58.2 µM, hits read low; AID 2472; 290,000 compounds, 0.67% hits; in the data active means activity change below about -30%
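Counterscreen lacking aldolase: glyceraldehyde-3-phosphate coupling-enzyme reagent preincubated 10 min at RT with compound (at 57.5 uM final), then substrate/coupling system with AmpLite Red added; fluorescence read at 525/598 nm after 20 min RT.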
GALK inhibitor: blocks human galactokinase activity | P51570 | Purified GALK, Kinase-Glo residual ATP luminescence | Potency, µM (doses to about 57.5 µM), for the others: at the highest dose activity change, negative = inhibition, hits mostly inhibitors | 270,000 compounds, 0.007% hits | AID 1868; further: potency means the concentration at half of the fitted maximal effect
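Quantitative HTS: GALK 5 nM, ATP 35 uM, galactose 100 uM, 1 h room temperature, then luciferase-based ATP detection.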
USP1-UAF1 inh: inhibitors of human USP1/UAF1 deubiquitinase | recombinant USP1/UAF1, Ub-Rhodamine cleavage fluorescence | 390,000 compounds, 0.23% hits | Potency, µM (highest dose often 57.1 µM), without a hit: at the highest dose activity change, negative = inhibition, hits mostly inhibitors | AID 743255; further: potency means the concentration at half of the fitted maximal effect; nearly all actives have a fitted effect of over 60% in size
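Step one: compound is pinned into 1nM USP1/UAF1 in HEPES pH 7.8 buffer with TCEP. Step two: 15 min room-temperature incubation. Step three: Ub-Rho (150nM final) starts cleavage, tracked by fluorescence over six one-minute reads.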
USP2a inh: USP2a (human) protease inhibition; O75604; USP2 core, Ub-CHOP2 coupled fluorogenic reporter, 485/531; Potency, µM (titrated, usually from 38.3 µM), inactives show at the top dose activity change, negative = inhibition, usual class: inhibitors; 330,000 compounds, 0.01% hits; AID 463254;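 further: potency means the concentration at half of the fitted maximal effect; plate controls were DMSO wells for no effect and full inhibition by NEM control for full effect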
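USP2 core (10nM final) preincubated 30min RT with compound in 20mM Tris-HCl pH 8.0, 2mM CaCl2, 2mM beta-mercaptoethanol, 0.05% CHAPS; 25nM Ub-CHOP2 plus 25nM reporter substrate added, fluorescence (Ex485/Em531) read after 60min.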
PLK1 PBD inh: inhibitors of human PLK1 polo-box domain binding | Plk1 PBD binding of FITC phosphopeptide, fluorescence polarization | Potency, µM, inactives show max response, negative = inhibition, hits mostly inhibitors | 360,000 compounds, 2.8% hits; further: potency means the concentration at half of the fitted maximal effect; series mostly up to about 57 µM; nearly all actives have a fitted effect of over 65% in size
VDR inhibitor: blocks the human vitamin D receptor; VDR-SRC2-3 peptide fluorescence polarization, 2 h; Potency, µM, without a hit: max response, negative = inhibition, hits mostly inhibitors; 400,000 compounds, 0.93% hits; further: potency means the concentration at half of the fitted maximal effect
Target sequence (P11473 whole entry, looked up): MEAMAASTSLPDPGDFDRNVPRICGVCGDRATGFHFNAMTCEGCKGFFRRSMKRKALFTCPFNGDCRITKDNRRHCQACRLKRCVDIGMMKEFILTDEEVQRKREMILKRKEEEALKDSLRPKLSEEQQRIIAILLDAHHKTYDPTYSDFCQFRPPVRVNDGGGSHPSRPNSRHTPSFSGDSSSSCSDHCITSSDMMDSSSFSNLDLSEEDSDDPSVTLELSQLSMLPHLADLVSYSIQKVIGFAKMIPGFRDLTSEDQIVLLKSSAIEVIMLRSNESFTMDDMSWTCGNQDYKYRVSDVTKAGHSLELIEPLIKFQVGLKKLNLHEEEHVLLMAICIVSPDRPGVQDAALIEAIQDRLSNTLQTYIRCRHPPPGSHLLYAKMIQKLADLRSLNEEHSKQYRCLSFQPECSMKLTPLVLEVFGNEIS
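Measured by FP: displacement of SRC2-3 coactivator peptide from VDR by library compounds, following a two-hour ambient incubation.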
* hit, by the source's call; ? = inconclusive; . = not tested or not shown; ! = not confirmed by another sample. Unless noted, the call rests on the fitted dose curve; in most records, active means well fitted curve in the direction sought with a large enough effect; inconclusive means small, poorly fitted or top-dose-only effect, or another doubt; inactive means no such curve, though single readings can be large; an effect the other way counts as inactive or inconclusive. Unless noted, on the % scale 0 is the no-effect control and ±100 the full control effect.

SMILES	FBPA coupling cs	GALK inhibitor	USP1-UAF1 inh	USP2a inh	PLK1 PBD inh	VDR inhibitor
N#CC1=C(N)Oc2n[nH]c(-c3cccs3)c2C1c1ccoc1 (stereo unspecified)	-11	-1%	-12%	3%	3.8µM*	-24%
O=C(COC(=O)c1ccc(F)c(S(=O)(=O)N2CCOCC2)c1)c1ccc(Cl)cc1	.	.	-2%	0%	-6%	75%
CN(Cc1ccco1)c1ncncc1-c1ccccc1C(F)(F)F	2	.	.	.	.	50µM*
Cc1cccc(C)c1NC(=O)C1(C)CSCC(=O)N1CCC(C)C (stereo unspecified)	.	.	.	.	-9%	.
O=C(O)CN1C(=O)/C(=C\c2cccc(OC(=O)c3ccco3)c2)SC1=S	14	2%	-10%	-8%	-21%	-21%
O=C(COC(=O)c1ccc(O)cc1)Nc1cccc(S(=O)(=O)NC2=NCCCCC2)c1	1	2%	-8%	0%	-4%	1%
Cc1ccc(S(=O)(=O)N2[C@@H](c3cccc(Cl)c3)C(C(=O)O)=CC[C@H]2c2ccc(Cl)cc2)cc1	.	.	-1%	3%	27µM*	-19%
Cc1cc(C)c(NC(=O)CSc2nnc(-c3ccco3)n2N)c(C)c1	-1	-2%	-15%	1%	0%	-8%
Cn1c(=O)c2cc(NCc3ccccc3)nnc2n(C)c1=O	-59*	1%	-3%	7%	-12%	0%
CCn1c(N)c(C(=O)NCC2CCCO2)sc1=S (stereo unspecified)	-1	-1%	-22%	1%	4.7µM*	35µM*
O=C(CCCN1C(=O)/C(=C\c2ccccc2)SC1=S)Nc1ccc(O)cc1C(=O)O	.	3%	-27%	1%	-16%	-22%
CC(C)C[C@@]12C(=O)N(c3cccc(Cl)c3)C(=O)N1[C@H](c1ccc(Br)cc1)[C@@H]1C(=O)N(C(C)(C)C)C(=O)[C@@H]12	.	.	-22%	2%	-7%	4%
Cc1ccccc1Nc1ccc([N+](=O)[O-])cn1	3	9%	-1%	-6%	-18%	10%
CC(C)CNC(=O)C(=O)NCCCN1CCOCC1	1	6%	-11%	0%	21µM*	-13%
Cc1ccccc1CN1c2ccccc2-c2nc(SCC(=O)NCCc3ccccc3)ncc2S1(=O)=O	.	.	-6%	.	.	-7%
CCN1C(=O)/C(=C\C=C2/C=CC=CN2CC)SC1=S	-31*	8%	?	0%	12%	?
Cn1c(=O)c2ncn(CC(=O)NC3CCCCCC3)c2n(C)c1=O	1	-1%	-2%	-2%	-3%	-11%
CCC(CC)C(=O)Nc1cccc(C(=O)NC(C)(C)C)c1	1	11%	-14%	0%	0%	3%
O=C(NCC(c1ccco1)N1CCCCC1)c1ccc(S(=O)(=O)Nc2ccccc2Cl)cc1 (stereo unspecified)	.	.	-5%	2%	-16%	-2%
c1ccc(CNc2ccnc(-c3cccnc3)n2)cc1	-1	.	.	.	.	40µM*
COc1ccc(CCNc2ncnc3c2c(C)c(C)n3CCCN(C)C)cc1OC	0	.	-4%	-1%	-5%	6%
COc1ccccc1NC(=O)/C(C#N)=C/c1ccncc1	.	-3%	-22%	0%	?	-29%
COc1ccccc1N1CCN(CC(=O)c2c(C)[nH]c3cc(C)ccc23)CC1	0	5%	-20%	1%	-5%	4%
CCC1=NN2C(=N)/C(=C/c3ccc(OS(=O)(=O)c4ccc(C)cc4)c(OC)c3)C(=O)N=C2S1	11	3%	-5%	-1%	15µM*	-12%
CCc1cc[n+](C2=C([O-])c3ccccc3C(=O)/C2=N\S(=O)(=O)c2cccs2)cc1	-55*	1%	18µM*	1%	?	2%
SMILES	FBPA coupling cs	GALK inhibitor	USP1-UAF1 inh	USP2a inh	PLK1 PBD inh	VDR inhibitor
S=c1[nH]nc(COc2ccccc2)n1/N=C/c1cccc(Br)c1	-4	3%	-18%	-9%	30µM*	-11%
COc1ccc(S(=O)(=O)N2CCC(Oc3cccc(C(F)(F)F)c3)CC2)cc1OC	.	.	-11%	.	.	-2%
CN(C)c1ccc(/C=C2\SC(=S)N(Nc3ncc(C(F)(F)F)cc3Cl)C2=O)cc1	-1	0%	25µM*	10%	52%	-13%
O=C(NCCN1CCOCC1)c1cc(Sc2ccccc2Cl)nc2ccccc12	-2	2%	.	1%	.	.
Fc1cccc(/C=N/Nc2ccccn2)c1	-5	12%	-3%	0%	-1%	6%
CC1=CC2=NC(=O)/C(=C\c3ccc(OC(=O)c4ccco4)cc3)C(=N)N2O1	0	-2%	-8%	8%	-4%	-3%
CC(=O)Nc1cccc(C(=O)OCC(=O)NC2CCCCCCC2)c1	.	.	-19%	-5%	-4%	-3%
COc1ccc(-n2c(Cc3cc(=O)[nH]c(=O)[nH]3)nnc2SCC(=O)N2CCC(C)CC2)cc1	1	2%	?	-2%	-16%	-20%
O=C(O)C1CCN(C(=O)c2ccccc2Cl)CC1	5	-2%	-15%	7%	-3%	2%
Nc1nc2cc(S(=O)(=O)NC3=NCCCCC3)ccc2s1	3	-2%	-4%	2%	21µM*	?
COc1ccccc1NC(=O)COc1ccc(C(F)(F)F)cc1[N+](=O)[O-]	.	.	-2%	.	27µM*	-11%
Clc1ccc(-n2nnc(-c3nccs3)n2)cc1Cl	2	0%	-29%	1%	27µM*	-20%
O=C(NNS(=O)(=O)c1ccccc1[N+](=O)[O-])c1cccc([N+](=O)[O-])c1	0	.	-8%	-1%	17µM*	-1%
Cc1c(C(=O)O)[nH]c2ccc([N+](=O)[O-])cc12	16	-3%	?	-1%	?	-6%
CCOc1cccc(/C=N/NS(=O)(=O)c2ccc(C)c([N+](=O)[O-])c2)c1O	13	-3%	-13%	-11%	30µM*	15%
Cn1sc(NC(=O)c2ccccc2Cl)nc1=O	1	2%	-8%	1%	30µM*	?
CCOc1ccc(OCCOc2ccc(/C=C/C(=O)O)cc2OCC)cc1	5	2%	-22%	0%	-6%	-6%
Fc1ccc(C(Nc2ccccn2)c2c[nH]c3ccccc23)cc1 (stereo unspecified)	2	-5%	-12%	1%	8.4µM*	-16%
COc1ccccc1-n1c(SCC(=O)O)nc2c(sc(=S)n2-c2ccc(C)c(C)c2)c1=O	-13	.	-29%	-1%	-10%	5%
CCOCCOC(=O)c1[nH]c2c(c1C)C(=O)CC(c1ccccc1)C2 (stereo unspecified)	0	4%	-15%	-1%	0%	-7%
O=C(NCc1ccco1)c1sc(=S)n2c1[nH]c(=O)c1ccccc12	1	-18%	-24%	2%	27µM*	?
Cc1ccc(NC(=O)c2c(NC(=O)c3ccc(F)cc3)sc3c2CCCC3)cc1C	.	.	5%	.	.	79µM*
C=CCn1c(N)c(C(=O)NCC2CCCO2)c2nc3ccccc3nc21 (stereo unspecified)	-56*	3%	?	-2%	-3%	-14%
